# ± gives the standard deviation of the averaged measurements. In all, about 33,000 sequences were measured (“E-score (dimensionless, -0.5 to 0.5)”: median about -0.049, highest 2% from about 0.37 on). What follows is part of a selection rich in the highest values, with near analogues and random picks from the rest.
# Test system: T1, PmTbr T-box DNA-binding domain (GST fusion)
# T1 sequence: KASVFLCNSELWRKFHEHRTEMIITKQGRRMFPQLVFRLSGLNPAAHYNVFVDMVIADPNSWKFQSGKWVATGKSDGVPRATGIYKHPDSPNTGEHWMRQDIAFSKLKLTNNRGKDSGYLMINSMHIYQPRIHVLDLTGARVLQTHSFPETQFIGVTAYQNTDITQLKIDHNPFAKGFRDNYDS
# Experiment: PBM E-score of 8-mer (E-score (dimensionless, -0.5 to 0.5)); Tbr is Tbrain of the sea star Patiria miniata (Pm) or the sea urchin Strongylocentrotus purpuratus (Sp); higher = stronger binding preference
# Settings: the construct has about 5 more residues each side
# Summary of the method: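 Universal Agilent oligonucleotide arrays, made double-stranded by primer extension, were incubated with 200 nM GST-fused Tbr T-box DNA-binding domain in PBS (pH 7.5). The protein was expressed in BL21 E. coli at 20 °C and purified by glutathione affinity chromatography. After scanning and quantification, the Universal PBM Analysis Suite assigned an enrichment E-score to each ungapped 8-mer, averaged over duplicate arrays.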
row,Sequence,PBM E-score of 8-mer
1,ATCGCACC,0.4642 ± 0.0032
2,CCAGACCA,-0.0405 ± 0.051
3,ATAGTAAG,-0.216 ± 0.029
4,CGCACATC,0.298 ± 0.055
5,ACCGAATG,-0.119 ± 0.0097
6,AGTGTCAT,0.387 ± 0.0042
7,CGTGGCTA,-0.139 ± 0.056
8,ACAGTGTC,0.238 ± 0.0038
9,CATTCACC,-0.0785 ± 0.054
10,GGGTGAGA,0.406 ± 0.009
11,GTGCCAAC,0.403 ± 0.0056
12,ATGTCGCA,0.254 ± 0.049
13,CGCGTGAG,0.282 ± 0.004
14,TACGCACA,-0.0799 ± 0.0095
15,AGACTAGG,-0.0553 ± 0.059
16,AATGTGGC,0.163 ± 0.0047
17,AGAGTTGA,0.0684 ± 0.016
18,GGGTGACC,-0.0479 ± 0.082
19,TGTGTCAA,0.372 ± 0.014
20,CGGTGGGA,-0.0368 ± 0.0018
21,AACTGCAT,-0.201 ± 0.029
22,AGTTCGCG,0.221 ± 0.038

row,Sequence,PBM E-score of 8-mer
1,ACATGGTG,0.243 ± 0.0055
2,CTTCCACA,0.151 ± 0.069
3,CACGTTGG,0.261 ± 0.0042
4,AATGTGTA,0.226 ± 0.029
5,AGTTAGCA,0.32 ± 0.023
6,ACTGTTAT,0.0989 ± 0.046
7,ATAGGTGG,0.26 ± 0.051
8,ACGGGCAA,-0.133 ± 0.057
9,ACGCGCAT,0.0257 ± 0.033
10,ACATTTCA,0.125 ± 0.0075
11,GCTAGCAA,0.144 ± 0.015
12,CCCACCCG,0.105 ± 0.0088
13,GGCGACAC,0.402 ± 0.019
14,CTCTTGAA,-0.374 ± 0.012
15,AAAAGCTT,-0.0359 ± 0.065
16,AGTTCGCA,0.378 ± 0.0033
17,CCTAATAG,-0.122 ± 0.052
18,ATTCCTCC,-0.291 ± 0.034
19,ACTGCGAT,0.107 ± 0.048
20,AAGGACTT,-0.228 ± 0.067
21,ACATTCGC,0.267 ± 0.042
22,AAGTGTTA,0.467 ± 0.0064

row,Sequence,PBM E-score of 8-mer
1,CCACCTGG,0.252 ± 0.0058
2,ATTGCCTA,-0.134 ± 0.077
3,ACACGTAG,0.206 ± 0.0044
4,CCTAACAC,0.4369 ± 0.0041
5,CGTGCAGC,0.0118 ± 0.029
6,GAGTCTAC,-0.282 ± 0.068
7,GGTGCCAC,0.398 ± 0.015
8,CCCTTAAG,-0.00471 ± 0.02
9,ACAACACT,0.37 ± 0.016
10,GCGGGTTA,0.0385 ± 0.009
11,GCTTGTGA,0.187 ± 0.0082
12,CCAGTGCG,0.133 ± 0.074
13,AGGTGACC,0.172 ± 0.052
14,AGGACACG,-0.0089 ± 0.017
15,AATTCGAC,-0.0254 ± 0.029
16,ACGCGTGC,0.14 ± 0.034
17,CTGACTCC,-0.143 ± 0.047
18,AAGCGTGT,0.235 ± 0.017
19,GTCACAAA,0.118 ± 0.066
20,AACACTTG,0.408 ± 0.0044
21,AGTTGTCG,0.309 ± 0.0099
22,GTGAGAGA,0.319 ± 0.015

row,Sequence,PBM E-score of 8-mer
1,CATGACAC,0.389 ± 0.0048
2,AACACACC,0.3 ± 0.019
3,ACTGTGAG,0.22 ± 0.017
4,ACCTCCGA,0.253 ± 0.033
5,GCAGGTAA,-0.0867 ± 0.05
6,CAAGCTCC,-0.181 ± 0.059
7,ACCTAAGT,0.0966 ± 0.0054
8,CACACACC,0.428 ± 0.021
9,GACAAGGC,0.101 ± 0.025
10,ATGGGCCA,-0.105 ± 0.04
11,AGTGAGAG,0.312 ± 0.022
12,AGGGCCTC,-0.399 ± 0.0047
13,CACCTAGC,0.418 ± 0.0047
14,CGCGCTCA,0.13 ± 0.034
15,ACGCGACG,0.237 ± 0.016
16,CACCTTAA,0.385 ± 0.011
17,GGAACTCC,-0.22 ± 0.083
18,AGCTTCAT,-0.00536 ± 0.11
19,CCTTTCGA,-0.06 ± 0.02
20,CGATAAGC,0.124 ± 0.049
21,GAGGTGTA,0.44018 ± 0.00028
